Potency and affinity values are given separately. Active and inactive are the calls of the source. How the calls were made is not given here.
assay: P. falciparum Dd2 growth inhibitors, dose response, SYBR Green, dry powder samples (AID 1159566); conditions: SYBR Green fluorescence; series mostly up to 19.5 µM; activity change: at the top concentration

Activity change, inactive:
COc1cccc(C#Cc2ccc([C@H]3[C@@H](CO)N(C(=O)c4ccccn4)[C@H]3C#N)cc2)c1 -5.01%
C[C@@H]1CN([C@H](C)CO)C(=O)c2cccc(NC(=O)c3ccc(-c4nccs4)cc3)c2O[C@H]1CN(C)Cc1ccc(C(F)(F)F)cc1 29.4%
Cc1ccccc1-c1ccccc1[C@H]1[C@@H](C#N)N(C(=O)c2ccccc2)[C@@H]1CO 7.53%
O=C(NC[C@@H]1CC[C@H]2[C@H](CN2Cc2cc(-c3ccccc3)on2)O1)c1ccc2c(c1)OCO2 19%
COc1ccc(S(=O)(=O)Nc2ccc3c(c2)CC(=O)N([C@@H](C)CO)C[C@H](C)[C@H](CN(C)S(=O)(=O)c2ccc(OC)cc2)O3)cc1 43.3% [at 21 µM]

— PubChem BioAssay AID1159566 (Broad Institute, 2015)
